Measurements: PubChem BioAssay (NCI)
About 83,000 compounds went through this panel and 20% of them were active in at least one assay; those are over-represented in the sample as a whole.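 A percent growth of 40 corresponds to 60% growth inhibition; 0 means no net growth; -100 means all cells died. Active threshold: below 10.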 A number with no mark means an inactive call. Calls of active or inactive are those of the source.

Assays:
Test in all cases: NCI-60 one-dose screen, 48 h (100 = growth as untreated, 0 = no growth, -100 = all killed)
Conditions in all cases: 10 µM
K-562 leukemia = system: K-562 leukemia
MALME-3M melanoma = system: MALME-3M melanoma
MDA-MB-231 breast = system: MDA-MB-231 breast
RXF 393 renal = system: RXF 393 renal
SF-268 CNS = system: SF-268 CNS
SF-295 CNS = system: SF-295 CNS
SF-539 CNS = system: SF-539 CNS
UACC-257 melanoma = system: UACC-257 melanoma
M14 melanoma = system: M14 melanoma
HCT-15 colon = system: HCT-15 colon

Row | Structure (SMILES) | growth (K-562 leukemia) | growth (MALME-3M melanoma) | growth (MDA-MB-231 breast) | growth (RXF 393 renal) | growth (SF-268 CNS) | growth (SF-295 CNS) | growth (SF-539 CNS) | growth (UACC-257 melanoma) | growth (M14 melanoma) | growth (HCT-15 colon)
1 | Nc1cc2c(cc1Cl)-c1ccc([N+](=O)[O-])cc1/C2=N\O | 30.5% | 90.7% | 105% | 104% | 79.1% | 74.8% | 75.9% | 103% | 78.2% | 62.9%
2 | O=C(C[P+](c1ccccc1)(c1ccccc1)c1ccccc1)C[P+](c1ccccc1)(c1ccccc1)c1ccccc1 | -34.2% (active) | -86.5% (active) | -71.3% (active) | -70.2% (active) | -86.3% (active) | -72.4% (active) | -98.2% (active) | -82.3% (active) | -75.4% (active) | -77.6% (active)
3 | Cc1nc2ccc(CN(C)c3ccc(C(=O)N[C@@H](CCC(=O)O)C(=O)O)s3)cc2c(=O)[nH]1 | 30.6% | 60.7% | 89.4% | 31.8% | 26.4% | 22.9% | 6.05% (active) | 46.7% | 21.8% | 74.5%
4 | CC1(C)OC2=C(CC1Br)C(=O)C(=O)c1ccccc12 (stereo not given) | -5.94% (active) | -90.9% (active) | -25.1% (active) | -97.9% (active) | -87.6% (active) | -84.5% (active) | -82% (active) | -89.3% (active) | -91.2% (active) | -58.5% (active)
5 | COc1ccc(C2=NN(C(=O)c3ccc(S(C)(=O)=O)cc3)C(c3ccc(OC)c(OC)c3)C2)c(OC)c1 (stereo not given) | 77.2% | 113% | 95.2% | 105% | 89% | 98.7% | 102% | 92.2% | 103% | 99.4%
6 | COc1ccc(-c2nn(-c3cccc(NC(=O)Nc4cc(C(F)(F)F)cc(C(F)(F)F)c4)c3)cc2-c2ccncc2)cc1Cl | 7.03% (active) | -19.9% (active) | -63% (active) | -12.6% (active) | 9.51% (active) | -1.97% (active) | -42.9% (active) | -31% (active) | -34.1% (active) | 12.1%
7 | O=C(O)c1ccc(P(=O)(O)O)c([N+](=O)[O-])c1 | 107% | 97.7% | 108% | 105% | 110% | 99.2% | 104% | 92.2% | 114% | 102%
8 | CN(C)c1ccc(-c2cc(-c3cccc(NS(C)(=O)=O)c3)nc(N)c2C#N)cc1 | 10.9% | -7.09% (active) | -8.96% (active) | 20.3% | 20.8% | 0.228% (active) | 3.52% (active) | 80.4% | 11.6% | 24%
9 | CC1CN(Cc2ccccc2)C(=O)NC1=O (stereo not given) | 108% | 106% | 107% | 124% | 103% | 126% | 107% | 102% | 111% | 112%
10 | Cc1cc(C)c(NC(=O)c2sc3nc4c(cc3c2N)C(=O)CCC4)c(C)c1 | 19.8% | 42.1% | 35.7% | -6.66% (active) | 38.6% | -11.3% (active) | -6.5% (active) | 48.7% | 16.4% | 31.8%
11 | COc1ccc(OC)c(/C=C/c2nnc(Nc3ccc(Cl)cc3)o2)c1 | 80.6% | 41.5% | 70.9% | 56.3% | 76.5% | 46.9% | 90% | 100% | 77.9% | 98.3%
12 | O=C(CSSCC(=O)c1ccc(Cl)cc1)c1ccc(Cl)cc1 | 52.9% | 39.7% | 92.8% | 99.7% | 61% | 35.9% | 68.4% | 59.2% | 82.2% | 87.2%
13 | COc1ccc(N=C2C(=Nc3ccc(OC)cc3)N(c3ccc(N(C)C)cc3)C(=S)N2c2ccc(OC)cc2)cc1 | 61.9% | 72.9% | 90.2% | 106% | 90.2% | 2.47% (active) | 54.2% | 76.1% | 65.3% | 74.4%
